Experimental data published in PubChem BioAssay (NCI).
About 83,000 compounds went through this panel and 20% of them were active in at least one assay; those are over-represented in the sample as a whole.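 Testing used 96-well plates and a 48-hour single-concentration exposure. Example: -40 means 40% of the starting cells died.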 A number with no mark means an inactive call. Active and inactive are the calls of the source. The calls were made as follows: active = growth percent below 10; inactive = the rest.

test system: TK-10 renal; assay: NCI-60 one-dose screen, 48 h (100 = growth as untreated, 0 = no growth, -100 = all killed); settings: 10 µM unless noted

SMILES | growth
COc1cccc(O)c1O | 91.2%
C=CCNC(=O)c1ccc(OC)cc1 | 120%
C[N+](C)=c1ccc2nc3c(cc(Nc4ccccc4)c4ccccc43)oc-2c1 | 106%
Cc1cccc(CO)c1 | 108%
Nc1nc(N)c(N=Nc2ccc(C(=O)O)cc2)c(N)n1 | 130%
COCCOCCCl | 102%
Nc1ncnc2[nH]ncc12 | 1.19% (active)
O=[N+]([O-])c1ccc(-c2ncc(-c3ccc(Br)cc3)o2)cc1 | 108%
CCOC(=O)CSc1c([N+](=O)[O-])ncn1C | 94.2%
CC(C)(O)C#CC#CC(C)(C)O | 95.6%
COc1cc(C2NC(=O)C(C#N)=C(Nc3cccc(C)c3)S2)ccc1O (stereo not drawn) | 106%
CCOC(=O)Nc1nn[nH]n1 | 114%
O=C(NN=C1CCCCC1)C(=O)NN=C1CCCCC1 | 99%
O=C(CCl)Nc1ccc2c(c1)C(=O)c1ccc(NC(=O)CCl)cc1C2=O | 3% (active)
O=C(NC1CCCCC1)OCc1c(COC(=O)NC2CCCCC2)c(-c2ccc(Cl)c(Cl)c2)n2c1CCC2 | 35.2%
N#CCCN(CCCN1CCOCC1)CN1C(=O)c2ccccc2C1=O | 103%
O=c1[nH]cc(Cl)cc1O | 89.4%

SMILES | growth
CC(C)OC(C(=O)O)c1ccccc1 (stereo not drawn) | 98.4%
CCCOC(=O)C(O)c1ccccc1 (stereo not drawn) | 106%
COc1ccccc1NC(=O)c1cc2cc(Br)ccc2cc1O | 39.8%
OCCN1CCOCC1 | 106%
OCC1OC(OC2C(O)C(CO)OC2(CO)OC2OC(CO)C(O)C(O)C2O)C(O)C(O)C1O (stereo not drawn) | 106%
Cc1ccc(Cl)cc1NC(=O)N(C)CCO | 126%
CCOC(=O)C(O)C(O)C(=O)OCC (stereo not drawn) | 102%
O=c1cc(-c2ccccc2)nc2cc(-c3ccco3)[nH]n12 | 124%
S=c1[nH]ccn1-c1ccccc1Cl | 128%
C[N+](C)(C)C(=O)c1ccccc1 | 102%
CCc1ccc(/C(C#N)=C/C=C/c2ccccc2)cc1 | 16.9%
O=C(O)c1ccnc(Br)c1 | 104%
S=c1nn[nH]c2ccccc12 | 109%
O=[N+]([O-])c1ccc(CO)cc1 | 99.8%
O=C1C=C(O)C(=O)C=C1O | 102%
C#Cc1cccc(NC(=O)c2ccc(Cl)cc2Cl)c1 | 106%
